Compounds with a hit are over-represented: about 6.7% of the library has one in this group of screens.
KB-3-1 tox – qHTS assay for MDR1-selective chemotherapeutics: Primary screen using the parental adenocarcinoma cell KB-3-1. AID 1347075, 2019. 400,000 tested, 1.4% active. KB-3-1 viability, CellTiter-Glo ATP luminescence, 72 h. Potency, µM (series often up to 46.1 µM), usual class: cytotoxic; note: % is set by controls: 0 for no effect and ±100 for the full control effect; nearly all actives have a fitted effect of over 60% in size
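Cytotoxicity in the drug-sensitive parental line KB-3-1 was scored as loss of CellTiter-Glo luminescence following 72 h incubation with compound. Values come from curve fitting of normalized concentration-response data.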
KB-V1 MDR tox – qHTS assay for MDR1-selective chemotherapeutics: Primary screen using the drug-selected MDR subline cells KB-V1; 400,000 tested, 3.4% active; Potency, µM (highest dose often 46.1 µM), usual class: cytotoxic; KB-V1 MDR cells viability, CellTiter-Glo, 72 h; AID 1347076, 2019; note: % is set by controls: 0 for no effect and ±100 for the full control effect; nearly all actives have a fitted effect of over 60% in size
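Cytotoxicity toward P-gp-expressing KB-V1 cells was determined as loss of CellTiter-Glo luminescence after 72 h at 37 degrees C. Compounds were tested in quantitative HTS format across a concentration range, with curves fitted to normalized data.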
MCF10A rereplic – A quantitative high throughput screen for small molecules that induce DNA re-replication in MCF 10a normal breast cells; MCF 10A DNA re-replication, Hoechst nuclear intensity, 48 h; 350,000 tested, 2.9% active; Potency, µM (doses to about 46.1 µM), for the others: top-dose activity, positive = re-replication, actives largely listed as activators; note: % of control where 0% means no effect; nearly all actives have a fitted effect of over 50% in size
SW480 rereplic – A quantitative high throughput screen for small molecules that induce DNA re-replication in SW480 colon adenocarcinoma cells; 340,000 tested, 1.8% active; Potency, µM (highest dose often 46.1 µM), for inactives: at the top dose re-replication activation, actives largely listed as activators; AID 624297, 2012; SW480 DNA re-replication, Hoechst DNA content imaging, 48 h; note: % of control where 0% means no effect; nearly all actives have a fitted effect of over 55% in size
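DNA re-replication was detected as more nuclei of elevated Hoechst intensity after 48 hr exposure to compound (23 nL pinned per well of 250 cells).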
PINK1 expr mod – A Quantitative High throughput Screen to Identify Chemical Modulators of PINK1 Expression. PINK1 immunofluorescence, high-content cytometry, 24 h. Potency, µM (titrated, usually from 76.6 µM), without a hit: at the top dose activation (PINK1 increase), most hits filed as activators. 410,000 tested, 0.2% active. AID 624263, 2012; active = well fitted activation curve with a large enough effect; inconclusive = small, poorly fitted or top-dose-only effect; cell line not stated here; note: % of control where 0% means no effect; nearly all actives have a fitted effect of over 65% in size
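Stable cell line treated 24 h with compounds at 5 concentrations (CCCP controls), then fixed and immunostained for PINK1 plus nuclear and cell stains; PINK1 immunofluorescence quantified by laser-scanning microplate cytometry.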
* = called active by the depositor; i = inactive; ? = inconclusive; . = no result given; [ ] = another dose, or the depositor's remark. Unless noted, calls come from the whole dose curve; as a rule, active = well fitted curve in the direction sought with a large enough effect; inconclusive = small, poorly fitted or top-dose-only effect, or another doubt; inactive = no such curve, though single readings can be large; an effect the other way counts as inactive or inconclusive. Potency is the fitted concentration of half-maximal effect.

SMILES | KB-3-1 tox | KB-V1 MDR tox | MCF10A rereplic | SW480 rereplic | PINK1 expr mod
Cc1ccc(-c2cc(C(=O)N/N=C/c3ccc(F)cc3)n[nH]2)o1 | i | i | -4% | 6% | 0%
CCOc1ccc(N(C)S(=O)(=O)c2cc(-c3cc(C)no3)ccc2CC)cc1 | i | i | ? | 23% | 2%
Cc1ccc(S(=O)(=O)Oc2ccccc2-c2ccccc2)cc1 | ? | ? | 12µM* | 12µM* | 3%
CC(C)CCn1c(Sc2nc3ccccc3o2)nc2c1c(=O)[nH]c(=O)n2C | i | 15µM* | ? | ? | -2%
COc1ccc2nc(C)cc(Sc3nc4ccccc4s3)c2c1 | ? | 18µM* | 16µM* | ? | -4%
O=C(NCCCN1CCCCC1)c1ccc2c(c1)sc1nc(-c3ccc(F)cc3)cn12 | i | 16µM* | . | . | 0%
CCCC(C)C(=O)Nc1nc(C)c(-c2csc(Nc3ccc(Cl)cc3)n2)s1 (configuration not stated) | 8.2µM* | i | 0% | ? | 3%
Clc1ccc(OCc2nn3c(-c4ccncc4)nnc3s2)cc1 | i | 10µM* | 12% | -7% | 10%
CCc1ccc(C(=O)Cn2ccsc2=N)cc1 | ? | 18µM* | 12% | 7% | 0%
O=C(NCc1ccc2c(c1)OCO2)c1cc([N+](=O)[O-])ccc1N1CCCCC1 | 2.1µM* | ? | 2.6µM* | 5.8µM* | 9%
O=C(NCc1ccccc1Cl)[C@@H]1CCCN1S(=O)(=O)c1ccc(Cl)cc1 | i | i | 8% | ? | 0%
O=C(Cc1cccc(NC(=O)C2CCCN(C(=O)C3CCCCC3)C2)c1)Nc1cccc(C(=O)N2CCOCC2)c1 (configuration not stated) | i | i | -85% | -10%[9.22 µM] | 0%
CC(C(=O)Nc1ccccc1-c1ccccc1)N(C)Cc1nc2ccccc2c(=O)[nH]1 (configuration not stated) | ? | 12µM* | ? | ? | 2%
O=C(NC1CCCCC1)C(c1ccc(F)cc1)N(Cc1ccco1)C(=O)Cn1nnc2ccccc21 (configuration not stated) | i | i | -7% | 2% | 14µM*
COc1cc(-c2nc3ccc(C)cn3c2NCc2ccccc2)ccc1SC1CCCCC1 | i | ? | 18µM* | ? | ?
Cc1cc(C(C)(C)C)cc(C)c1COC(=O)c1cccnc1 | i | i | ? | -7% | 12%
N#C/C(=C(/O)c1ccc([N+](=O)[O-])o1)c1nc2ccccc2[nH]1 | ? | ? | 3.3µM* | ? | 2%
CC(=O)c1cccc(-c2ccnc3c2CC(C(=O)Nc2ccc4c(c2)OCO4)O3)c1 (configuration not stated) | 6.5µM* | ? | . | . | 7%
O=C1OCCN1C(=O)[C@H]1[C@H](c2ccc([N+](=O)[O-])cc2)C(c2cccc(Cl)c2)=NN1c1ccc(Br)cc1 | i | i | -3% | -7% | 2%
O=C1CC(c2cccs2)Cc2nc(NCC3CCCO3)ncc21 (configuration not stated) | i | 16µM* | 20% | -4% | -3%
Cn1nc(C(F)(F)F)c(C(=O)Nc2ccc(F)cc2F)c1Sc1cccc(C(F)(F)F)c1 | ? | 13µM* | 10% | -5% | -2%
NC(Cc1cnc[nH]1)C(=O)Nc1ccc2ccccc2c1 (configuration not stated) | . | . | . | . | 1%
O=C1COc2ccc(-c3cc(-c4ccc(Cl)cc4)c4c(n3)-c3ccccc3OC4)cc2N1 | i | i | . | . | -1%
CCOC(=O)c1c(NC(=O)c2ccc(C)cc2)sc2c1CCCCC2 | i | i | . | . | 2%
Cc1ccccc1N(C(=O)c1snc(C(N)=O)c1N)C(C(=O)NC1CCCCC1)c1ccc(O)cc1 (configuration not stated) | ? | i | ? | 16µM* | -3%
SMILES | KB-3-1 tox | KB-V1 MDR tox | MCF10A rereplic | SW480 rereplic | PINK1 expr mod
Cn1ncc(Br)c1C(=O)N1CCc2ccccc21 | i | ? | 4% | 0.52µM* | 1%
Cc1csc(Sc2ccc([N+](=O)[O-])cc2C(=O)OCC(=O)NC2CCCC(C)C2C)n1 (configuration not stated) | i | i | 18µM* | ? | 8%[38.3 µM]
CCCCn1c(=NC(=O)c2ccc3c(c2)OCO3)c(C#N)cc2c(=O)n3cccc(C)c3nc21 | ? | ? | ? | ? | -1%
CCOc1cc(C(=S)N2CCCCC2)ccc1OS(=O)(=O)c1ccc(Cl)cc1 | ? | 2.9µM* | ? | 20% | 6%[38.3 µM]
COc1ccc2oc(=O)c(C(=O)NCc3ccccc3)cc2c1 | i | i | -14% | 3% | 4%
Cc1ccccc1OCC(=O)Nc1ccc2c(c1)n(C)c(=O)n2C | i | 13µM* | 5% | -20%[1.84 µM] | -1%
CN(C)/C=N/c1c(C#N)cnn1-c1ccc(C(F)(F)F)cn1 | i | i | 15µM* | 18% | -2%[38.3 µM]
Cc1ccc2nc(-c3ccccc3)c(Cc3ccccc3C(F)(F)F)n2c1 | i | i | . | . | 9%
CCOC(=O)c1sc(N2C(=O)c3oc4ccc(F)cc4c(=O)c3C2c2ccc(C)cc2)nc1C (configuration not stated) | i | i | . | . | 0%
Cc1cc(C)c(C)c(OCCCCn2cnc3ccccc3c2=O)c1 | i | 23µM* | ? | 12% | -4%[38.3 µM]
O=C(Cn1c2ccccc2c(=O)c2ccccc21)Nc1ccccc1F | i | ? | ? | . | 0%
CC(=O)N1/C(=C/c2ccc(N(C)C)cc2)C(=O)c2ccccc21 | ? | i | ? | 2.1µM* | -1%
CCOC(=O)N1CCN(S(=O)(=O)c2ccc(C(=O)NNc3nc4cc(C)cc(C)c4s3)cc2)CC1 | 4.1µM* | i | ? | ? | 5%
Cc1cccc2c(C(=O)N3CCCCC3)cc(-c3ccccc3)nc12 | i | ? | ? | ? | 1%
Cc1cc(F)ccc1NC(=O)C(C(C)C)N1Cc2ccccc2C1=O (configuration not stated) | i | i | . | . | 0%
O=C(CCc1cn2ccccc2n1)NC1CCCc2c1cnn2-c1ccccc1F (configuration not stated) | ? | ? | 2% | ? | 1%
COc1cc(OC)cc(C(=O)Nc2sc3c(c2C(N)=O)CCC3)c1 | i | i | 0.58µM* | ? | 1%
Cc1c(C(=O)OCc2ccccc2)[nH]c2c1C(=O)CC(c1ccc(N(C)C)cc1)C2 (configuration not stated) | . | . | . | . | 2%
CCOc1ccc(CSC2=NCCN2)cc1[N+](=O)[O-] | ? | ? | ? | ? | 0%
